# According to PMC5892938, “SARNAclust: Semi-automatic detection of RNA protein binding motifs from immunoprecipitation data”:
# Over roughly 11,000 sequences, “log2 fold change” has its median near 0.00022; the highest 2% begin near 0.34. The list shows a part of the results.
# Target: GST-SBP-SLBP (stem-loop binding protein) (Homo sapiens, UniProt Q14493 1-270)
# Assay: targeted RNA Bind-n-Seq; RBNS binding buffer: 25 mM Tris pH 7.5, 150 mM KCl, 3 mM MgCl2, 0.1% Tween, 0.5 mg/mL BSA, 1 mM DTT; 27 nM protein, 750 pM RNA pool; temperature not stated; high values mean tight binding
# Settings: protein: recombinant; tags: N-terminal GST and SBP (pGEX6P1-SBP); structured_RNA
# In short: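 Read counts per sequence supply the binding signal, defined as the DEseq fold change on a binary-logarithm scale. These counts came from RNA of a designed, T7-transcribed oligo pool at 750 pM that bound 27 nM of GST-SBP-tagged protein, made in Rosetta(DE3) pLysS E. coli and glutathione-purified, in RBNS binding buffer. The bound RNA was reverse transcribed with a 10-nucleotide barcoded primer, PCR-amplified and sequenced on a MiSeq with 200-cycle paired-end reads, then processed with FLASH and HISAT2 and collapsed by barcode.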
row,Sequence,binding signal [log2 fold change]
1,GGUCACGUCUCAAUCAACUCUUCAGAGGGGGGGAAAACCCCUUUGCCCUCAAUUUCAACAGCUCGCAGUCAAG,0.337 ± 0.433
2,GGUCACGUCUCAAUCAACUCUCCAGAGGGGGGGAAAACCCCUUUGCCCUCCAUUUCAACAGCUCGCAGUCAAG,0.536 ± 0.422
3,GGUCACGUCUCAAUCAACUCACACGAGGGGGGGAAAACCCCUUUACCCUCAUCCUCAACAGCUCGCAGUCAAG,0.453 ± 0.432
4,GGUCACGUCUCAAUCAACUCCUACGAGGGGGGGAAAACCCCUUUACCCUCAACCUCAACAGCUCGCAGUCAAG,0.619 ± 0.434
5,GGUCACGUCUCAAUCAACUCCUACGAGGGGGGGAAAACCCCUUUACCCUCAAAUUCAACAGCUCGCAGUCAAG,0.442 ± 0.411
6,GGUCACGUCUCAAUCAACUCCUACGAGGGGGGGAAAACCCCUUUACCCUCAUCAUCAACAGCUCGCAGUCAAG,0.348 ± 0.402
7,GGUCACGUCUCAAUCAACUCCUACGAGGGGGGGAAAACCCCUUUACCCUCAUAAUCAACAGCUCGCAGUCAAG,0.382 ± 0.421
8,GGUCACGUCUCAAUCAACUCAUGUCCAGGAGUUUACUCCUGCAAUCUCAACAGCUCGCAGUCAAG,0.371 ± 0.281
9,GGUCACGUCUCAAUCAACUCAAUUCCAGGAGUUUCCUCCUGCAUUUUCAACAGCUCGCAGUCAAG,0.321 ± 0.19
10,GGUCACGUCUCAAUCAACUCAUUCCCAGGAGUUUACUCCUGUAAUUUCAACAGCUCGCAGUCAAG,0.331 ± 0.233
11,GGUCACGUCUCAAUCAACUCAGGUCCAGGAGUUUACUCCUGCAAAUUCAACAGCUCGCAGUCAAG,0.356 ± 0.313
12,GGUCACGUCUCAAUCAACUCUUCCCCAGGAGUUUACUCCUGCAUUUUCAACAGCUCGCAGUCAAG,0.302 ± 0.227
13,GGUCACGUCUCAAUCAACUCAUCUCCAGGAGUUUCCUCCUGCAUACUCAACAGCUCGCAGUCAAG,0.323 ± 0.222
14,GGUCACGUCUCAAUCAACUCAAUCUCAGGAGUUUACUCCUGCAAAGUCAACAGCUCGCAGUCAAG,0.321 ± 0.217
15,GGUCACGUCUCAAUCAACUCAUCGCCAGGAGUUUACUCCUGCUAAUUCAACAGCUCGCAGUCAAG,0.301 ± 0.286
16,GGUCACGUCUCAAUCAACUCAUCUUCAGGAGUUUGCUCCUGCAAUCUCAACAGCUCGCAGUCAAG,0.328 ± 0.197
17,GGUCACGUCUCAAUCAACUCUAGUCCAGGAGUUUACUCCUGUUUAUUCAACAGCUCGCAGUCAAG,0.313 ± 0.255
18,GGUCACGUCUCAAUCAACUCAGGUCCAGGAGUUUACUCCUGCAAUUUCAACAGCUCGCAGUCAAG,0.516 ± 0.297
19,GGUCACGUCUCAAUCAACUCAACUCCAGGAGUUUACUCCUGUAAUCUCAACAGCUCGCAGUCAAG,0.456 ± 0.227
20,GGUCACGUCUCAAUCAACUCAAUCCCAGGAGUUUUCUCCUGCAAUGUCAACAGCUCGCAGUCAAG,0.317 ± 0.214
21,GGUCACGUCUCAAUCAACUCAAGUCCAGGAGUUUUCUCCUGCAAAGUCAACAGCUCGCAGUCAAG,0.447 ± 0.258

row,Sequence,binding signal [log2 fold change]
1,GGUCACGUCUCAAUCAACUCUUCUCCCAGGGAAAGCCCUGGUUAACUCAACAGCUCGCAGUCAAG,0.335 ± 0.269
2,GGUCACGUCUCAAUCAACUCUUCUCCCAGGGAAAGCCCUGGCAAUUUCAACAGCUCGCAGUCAAG,0.428 ± 0.307
3,GGUCACGUCUCAAUCAACUCUUCUCCCAGGGAAACCCCUGGUUAUUUCAACAGCUCGCAGUCAAG,0.372 ± 0.273
4,GGUCACGUCUCAAUCAACUCUUCGCCCAGGGAAAGCCCUGGUUAUUUCAACAGCUCGCAGUCAAG,0.464 ± 0.319
5,GGUCACGUCUCAAUCAACUCAGUCUCCAGGGAAAUCCCUGGCAAUCUCAACAGCUCGCAGUCAAG,0.4 ± 0.338
6,GGUCACGUCUCAAUCAACUCUAUCUCCAGGGAAAUCCCUGGUAAACUCAACAGCUCGCAGUCAAG,0.306 ± 0.25
7,GGUCACGUCUCAAUCAACUCUAUCUCCAGGGAAAUCCCUGGCAAUGUCAACAGCUCGCAGUCAAG,0.418 ± 0.298
8,GGUCACGUCUCAAUCAACUCAAUCUCCAGGGAAAACCCUGGCAAUGUCAACAGCUCGCAGUCAAG,0.578 ± 0.314
9,GGUCACGUCUCAAUCAACUCAAUCUCCAGGGAAAGCCCUGGCAAUGUCAACAGCUCGCAGUCAAG,0.309 ± 0.299
10,GGUCACGUCUCAAUCAACUCAGUCUCCAGGGAAAUCCCUGGUAUUUUCAACAGCUCGCAGUCAAG,0.347 ± 0.308
11,GGUCACGUCUCAAUCAACUCUUUCUCCAGGGAAAUCCCUGGCUAUCUCAACAGCUCGCAGUCAAG,0.375 ± 0.236
12,GGUCACGUCUCAAUCAACUCAUUCCCCAGGGAAACCCCUGGCUAACUCAACAGCUCGCAGUCAAG,0.341 ± 0.323
13,GGUCACGUCUCAAUCAACUCAUCUUCCAGGGAAAACCCUGGCUAAUUCAACAGCUCGCAGUCAAG,0.36 ± 0.265
14,GGUCACGUCUCAAUCAACUCAUUUUCCAGGGAAACCCCUGGCUAAUUCAACAGCUCGCAGUCAAG,0.348 ± 0.267
15,GGUCACGUCUCAAUCAACUCUUCCCCCAGGGAAACCCCUGGCUAAUUCAACAGCUCGCAGUCAAG,0.313 ± 0.254
16,GGUCACGUCUCAAUCAACUCAUUCGCCAGGGAAACCCCUGGGUAUUUCAACAGCUCGCAGUCAAG,0.329 ± 0.31
17,GGUCACGUCUCAAUCAACUCAUACGAGGGGGGGAAAACCCCUUUACCCUCAAUAUCAACAGCUCGCAGUCAAG,0.313 ± 0.436
18,GGUCACGUCUCAAUCAACUCAUACGAGGGGGGGAAAACCCCUUUACCCUCAAACUCAACAGCUCGCAGUCAAG,0.382 ± 0.399
19,GGUCACGUCUCAAUCAACUCAUACGAGGGGGGGAAAACCCCUUUACCCUCAAAUUCAACAGCUCGCAGUCAAG,0.598 ± 0.45
20,GGUCACGUCUCAAUCAACUCACAAGAGGGGGGGAAAACCCCUUUACCCUCGUCCUCAACAGCUCGCAGUCAAG,0.385 ± 0.429
